The results in this text go back to the supplement of paper PMC10681739.
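Also: Full-length recombinant human RUNX1 bound to double-stranded 36-bp genomic probes on a high-density microarray, scored as Alexa488 fluorescence per spot via anti-RUNX1 antibody, median of four replicate spots.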

Chain of RUNX1 (Q01196 whole entry): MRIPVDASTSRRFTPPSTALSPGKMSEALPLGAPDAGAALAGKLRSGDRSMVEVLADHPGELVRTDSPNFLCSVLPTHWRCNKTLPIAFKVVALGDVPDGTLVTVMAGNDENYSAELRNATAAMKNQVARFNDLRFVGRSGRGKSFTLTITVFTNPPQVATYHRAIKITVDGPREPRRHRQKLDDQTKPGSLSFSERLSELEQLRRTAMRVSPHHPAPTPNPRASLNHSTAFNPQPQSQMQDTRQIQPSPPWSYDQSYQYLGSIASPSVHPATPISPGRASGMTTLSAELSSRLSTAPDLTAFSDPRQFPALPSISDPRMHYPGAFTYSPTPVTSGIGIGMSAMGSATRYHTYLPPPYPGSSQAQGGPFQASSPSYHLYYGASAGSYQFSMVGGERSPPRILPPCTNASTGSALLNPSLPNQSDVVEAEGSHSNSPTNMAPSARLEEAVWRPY

The experiment has as its target RUNX1 (UniProt Q01196). Put plainly: RUNX1 binding intensity (PBM fluorescence), RUNX1 alone (arbitrary fluorescence units); higher = stronger binding. Conditions: RUNX1 concentration 2 nM; ETS1 concentration 0 nM. As to the method: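 Cooperative gcPBM on 36-bp genomic probes with neighbouring ETS1 and RUNX1 sites. Recombinant human RUNX1 (2 nM) was incubated alone or with ETS1 (25 nM) and detected with anti-RUNX1 antibody plus Alexa488 secondary. Values are medians over 4 replicate spots; the RUNX1+ETS1 data were normalised to the RUNX1-only data. The probes sit in constant array flanks that are not printed.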
For TGGGGAGGCAGGAAACGGGCCTTGTGGTTGGGGGGT, the RUNX1 binding intensity was found to be 770.
Then TTACGACACTTCCGGCGACGCCCCGCAGCCTTCACC, with 834; and GCTTCTGAGGAAGTGCGTTCTGTGGGTAGGTGGAGT, with 834.
Then CCTCCGGAACGGCGCGGGGGATTGTGGGGTGTAGGG, with 910.
Then CAGCTTTCCGGCCTGCAGCACAGGCAATGTGGTTTT, with 1020; and CGGCGCCTTCCGCAGAGGGACTGCGGCTTTCTGCGC, with 946; and CTAGCTGTGGACAGGAAACGAGTGGTTTTTGTGATC, with 740.
Regarding TAAGAAAAACAGTCATCCTGCGGTTTCCATTTGTGA, the RUNX1 binding intensity was found to be 6290.
Consider CAGCTGACAGGAAGGAGAGAACCACAGACAGTGCGA, for which the RUNX1 binding intensity was found to be 801.
In turn, CGCCTACTCTACTTCCGCGGTCGGCCGGGTAAGGAC came in with an RUNX1 binding intensity of 2130.
Under CAAGGTTCCTCCGCTTCCTGCCCGCAGGCCGAACCT stands 840; under GAAATTTCCGCTTTCTTTCTGCAGCAGGAACCGCGG, 849; under CAACACAGGATGTGCAGTATTATACCGCAAAGCACT, 1150.
On to GCAGAGAGGAAGTGTGGGGGTGGAGGAGGCCGCAGA, for which the RUNX1 binding intensity stood at 828.
Under TCACATTTTGCCGGATGTGGGTTGAGGGCATGCTGC stands 773; under TGGAAGAGGGCAGGAAGTGTTGTGGTCACTCCCACC, 856; under CGGGACCTGTTTCCTTGGGAACCACAAGATAAGACC, 709.
The sequence GTCTTTCACTCCACTTCCGCCCCCACAAAACATACA registered an RUNX1 binding intensity of 6600.
Then AGTGTCCGCCGCTTCCTGGTTGCGGGTCAGCGCCCA, with 824.
Under CCATGCACAACAGGATGTGGTTAGACAGTCAAAATT stands 875.
With CCCCGCCTCTTCCGCTTCTGTGGTCTGATCTGCCTG, the RUNX1 binding intensity was 1250.
Then AGCTAAACCCAGTTCCGGTGCTGTGGGGAGCTCAGA, with 741; and CTGGTAGAAAAGGAAGCAGGTTGTGGTGAGCATTTA, with 767.
Then GGAACAGGAAAAGCCTCCGGCAGCCCCTGCGGGCGG, with 719; and CGCCGGCTCCCGGATGTTGTGGGGATCAGCGCCCGC, with 771.
CTTGTGAAATGTATCCTGTGGTTGCCGGCTGAAGTG displayed an RUNX1 binding intensity of 848.
Consider GAGGGACAGGATGCCGCCAGGAACCACAAGAGCTTC, for which the RUNX1 binding intensity worked out at 844.
Under GCCCGCCCCGGAAGTGCAAACTGTGTGGTCTGGCAG stands 867; under AGCACTTCCGTTTGGGCAGGGCTGCGGGCCGGAGGG, 746.
Sequence ATGGGTACAGGATTTCCTTTTGTGGTGATGAAAATG came in with an RUNX1 binding intensity of 913.
On to ATGGAAAGGAAGTCGGTGGGAAACCGCCTCAGCGGT, for which the RUNX1 binding intensity was 740.
Under AACCTGCAGACTTCCTGCCATGTGACCACAGGGTCT stands 915.
Under TTTATCATGAATGCAGGATGTGGGCAAACTCGCATC stands 749; under GACACGTCTTTGGAAGGATGTGGTTGCCGTGGGTTT, 786.
The sequence CTCCGCCAGCCACCGGAACTGCGGCCCAGCAAAAAG gave an RUNX1 binding intensity of 927.
Then GCCACACTGGCGGAAATGGTGGTTACTGTTCGAGCC, with 711; and AAGGGAGCCGCCCGGAAACCGCGCGGCAAAGATGCC, with 734; and AGGTTGAAAGCACTTCCGCTGCGGCCCCCGTAGGAA, with 833.
Then CCAGCGGAAAGCCGGTCAGGGGGAACCGCGGCGGGG, with 893; and TGCAGCGCATCCTGGGACGTGCGGGCGGTGCATGAG, with 727.
